An excerpt weighted towards active compounds, which were near 4% of everything screened.
Measles CPE: protection of cells from measles virus; AID 841; 140,000 tested, 1.5% active; protection (pct of control), % at 4 µM; Measles virus-infected cells, CPE protection, absorbance; in the data active = protection mostly above about 24%, no sharp cut-off; inactive = mostly below about 26%
Arbovirus anti: blocks arbovirus infection; arbovirus infection cell-based antiviral screen; inhibition, % at 10 µM; 200,000 tested, 0.37% active; in the data active = inhibition above about 30%
ROMK mod: modulates human ROMK potassium channel activity. P48048. Tet-inducible ROMK, thallium flux fluorescence; actives lie on both sides. B-score at 10 µM. 130,000 tested, 2% active;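 active = signal ratio slope over the read window, or its plate-corrected B-score, at least 3 SD from the plate mean, either direction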;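 note: B-score of the F/F0 ratio slope over 7 to 12 s after thallium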
HSV augment: HSV replication enhancement | HSV replication augmentation in cells, fold increase | maximum fold increase | 220,000 tested, 0.005% active | AID 1956; in the data active = maximum fold increase above about 1.5; inconclusive = no clear call, values can overlap the other calls; tested in PC3 cells
Cl transport mod: modulators of human KCC2 chloride dependent transport; Q9H2X9; KCC2 cells, thallium flux FluoZin-2 fluorescence; B-score of Tl+ flux slope (higher = more flux/activation; lower = inhibition) at 10 µM; 190,000 tested, 2.2% active; AID 1456;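 active = thallium flux slope and its plate-corrected score both differing from the plate sample mean at a set confidence after two filtering rounds, in either direction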;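 note: slope of fluorescence scaled to starting intensity during 10 to 20 s after thallium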
Target sequence (Q9H2X9 whole entry, looked up): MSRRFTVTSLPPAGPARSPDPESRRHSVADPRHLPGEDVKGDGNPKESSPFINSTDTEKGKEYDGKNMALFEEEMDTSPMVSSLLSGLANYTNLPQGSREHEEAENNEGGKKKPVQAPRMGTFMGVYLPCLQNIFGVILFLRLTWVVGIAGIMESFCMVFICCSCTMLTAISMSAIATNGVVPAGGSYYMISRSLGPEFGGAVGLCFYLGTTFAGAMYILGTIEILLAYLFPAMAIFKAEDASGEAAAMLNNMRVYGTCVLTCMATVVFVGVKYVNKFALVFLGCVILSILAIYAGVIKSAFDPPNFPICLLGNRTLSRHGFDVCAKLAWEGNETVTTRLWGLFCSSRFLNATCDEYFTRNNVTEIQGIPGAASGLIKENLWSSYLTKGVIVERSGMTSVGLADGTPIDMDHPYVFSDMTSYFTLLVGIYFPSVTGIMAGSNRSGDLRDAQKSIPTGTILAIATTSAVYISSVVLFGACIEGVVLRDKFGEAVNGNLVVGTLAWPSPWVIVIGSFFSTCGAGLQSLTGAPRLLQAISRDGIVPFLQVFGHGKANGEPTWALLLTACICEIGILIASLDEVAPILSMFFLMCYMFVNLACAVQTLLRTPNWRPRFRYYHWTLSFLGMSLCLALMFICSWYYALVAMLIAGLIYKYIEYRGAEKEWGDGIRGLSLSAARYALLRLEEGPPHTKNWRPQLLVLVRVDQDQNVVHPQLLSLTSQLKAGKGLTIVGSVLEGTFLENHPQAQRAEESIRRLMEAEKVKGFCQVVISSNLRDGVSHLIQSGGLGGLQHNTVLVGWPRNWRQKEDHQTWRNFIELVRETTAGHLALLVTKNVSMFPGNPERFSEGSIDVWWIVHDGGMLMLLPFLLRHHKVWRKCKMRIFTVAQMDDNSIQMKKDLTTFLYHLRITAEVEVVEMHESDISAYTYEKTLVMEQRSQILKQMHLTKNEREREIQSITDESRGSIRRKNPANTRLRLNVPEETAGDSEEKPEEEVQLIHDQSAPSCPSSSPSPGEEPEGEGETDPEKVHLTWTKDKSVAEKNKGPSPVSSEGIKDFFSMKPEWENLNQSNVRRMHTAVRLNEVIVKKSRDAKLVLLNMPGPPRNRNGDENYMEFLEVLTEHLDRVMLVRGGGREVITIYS
* = called active by the depositor; i = inactive; ? = inconclusive; . = no result given.

SMILES | Measles CPE | Arbovirus anti | ROMK mod | HSV augment | Cl transport mod
CCOC(=O)c1nc2ccccc2c(=O)n1-c1cccc(C)c1 | 18 | 1 | 1.1* | i | 1.4
CC(=O)N(C)CC#CCN1CCCC(CO)C1 (stereo not drawn) | . | . | . | i | .
CCOC(=O)[C@@]1(C#N)[C@@H]2C=CC(C(N)=O)=CN2[C@@H](C(N)=O)[C@@H]1c1cccc(Cl)c1 | 47* | 6 | 0.028 | i | 0.033
O=c1cccc2n1CC1CC2CN(S(=O)(=O)c2ccc(F)cc2)C1 (stereo not drawn) | . | 12 | 0.23 | i | 0.011
Cc1cc(Br)ccc1N1C(=O)CC(=O)NC1=O | 38* | 11 | 1.1 | i | 0
Cc1cc(/C=C2/C(=O)NC(=O)N(c3ccc(Br)cc3)C2=O)c(C)n1C | . | . | . | i | -0.4
O=C(N/N=C/c1c(O)n(Cc2ccccc2)c(=O)[nH]c1=O)c1ccccc1O | 10 | 58* | 1.6 | i | -2.3
COC(=O)C(O)(c1cn(C)c2ccccc12)C(F)(F)F (stereo not drawn) | 46* | 3 | . | i | 0.89
c1ccc2c(CNC3CCCCC3)c[nH]c2c1 | 6 | -45 | -0.97 | i | -5.1*
Cc1cc(/C=C2\C(=O)NC(=O)N(c3cccc(Br)c3)C2=O)c(C)n1C | 39* | 2 | 0.56 | i | 0.2
Oc1c(Br)cc(Br)cc1CN1CCN(Cc2ccccc2)CC1 | 7 | 7 | . | i | 0.43
CC/C(=N\Nc1ccccc1)c1c(O)n(C)c(=O)n(C)c1=O | 28* | -31 | . | i | -0.36
C1=C(c2ccccc2)CCNC1 | . | . | . | i | -0.34
O=C(N/N=C/c1c(O)n(CCc2ccccc2)c(=O)[nH]c1=O)c1ccccc1O | . | . | 0.93 | i | -1.5
Fc1ccc(C2=CCN(C(c3ccc(Cl)cc3)c3nnnn3Cc3ccccc3)CC2)cc1 (stereo not drawn) | 4 | 11 | -0.082 | i | 0.89
Cc1nc2cc(-c3cccc(F)c3)nn2c(C)c1CCC(=O)N1CCC2(CC1)OCCO2 | 25* | 1 | . | i | .
CC1CCN2c3nc4ccccn4c(=O)c3CC3(C(=O)N(C)C(=O)N(C)C3=O)C2C1 (stereo not drawn) | 29 | 13 | 1.2 | i | .
Cn1c(O)c(C=NCCN2CCOCC2)c(=O)n(C)c1=S | . | . | . | i | -0.4
CC(C)c1ccc(N2C(=O)NC(=O)/C(=C\C=C\c3ccco3)C2=O)cc1 | . | -1 | -0.34 | ? | 0.66
O=C(N/N=C/c1c(O)n(CCc2ccc(F)cc2)c(=O)[nH]c1=O)c1ccncc1 | . | 15 | -0.055 | i | 0.35
O=C(Nc1ccc2ccccc2c1)N1C[C@H]2C[C@@H](C1)c1cccc(=O)n1C2 | . | . | 0.41 | i | 0.5
CP(C)(=O)CCC(=O)O | 38* | -2 | . | i | 0.087
CN(Cc1c[nH]c2ccccc12)C1CCCCC1 | 3 | 19 | -0.086 | i | 0.68
CC(=NCC1CCCO1)c1c(O)n(Cc2ccccc2)c(=O)[nH]c1=O (stereo not drawn) | 36* | 5 | . | i | 2
Fc1ccc(Cn2nnnc2C(c2ccc(Cl)cc2)N2CC=C(c3ccc(F)cc3)CC2)cc1 (stereo not drawn) | 41* | -5 | -0.9 | i | -0.17
SMILES | Measles CPE | Arbovirus anti | ROMK mod | HSV augment | Cl transport mod
O=c1cccc2n1CC1CC2CN(Cc2cccc(Cl)c2Cl)C1 (stereo not drawn) | 43* | 2 | . | i | -1.8
NC(Cc1nc2ccccc2[nH]1)c1ccc(Cl)cc1 (stereo not drawn) | . | . | . | i | -0.38
Oc1c(Br)cc(Br)cc1Oc1ccc(Br)cc1Br | 17 | -37 | 0.53 | i | 6*
O=c1cccc2n1CC1CC2CN(Cc2c(F)cccc2Cl)C1 (stereo not drawn) | 2 | -2 | -0.6 | i | -0.27
COc1ccc(Cn2c(O)c(/C=N/NC(=O)c3ccccc3O)c(=O)[nH]c2=O)cc1 | 5 | 28 | 1.6 | i | -0.22
CCC1(C)OC(c2ccccc2)=C/C(=C/C=C2C(=O)NC(=O)NC2=O)O1 (stereo not drawn) | . | 13 | -1.8 | ? | 0.23
O=C(O)CC[N+](=O)[O-] | . | . | . | i | .
O=C1NC(=O)N(c2ccc(Cl)cc2)C(=O)/C1=C/c1coc2ccc(O)cc2c1=O | . | . | -8* | i | -4.6*
CN1C(=O)N(C)C(=O)C2(Cc3c(nc4ccccn4c3=O)N3CCc4ccccc4C32)C1=O (stereo not drawn) | 40* | 6 | 1.9 | i | 0.23
CCOC(=O)[C@]1(C#N)[C@@H]2C=CC(C(N)=O)=CN2[C@@H](C(N)=O)[C@@H]1c1ccc(F)cc1 | . | . | . | i | 0.032
COc1ccc(CC[n+]2cc(/N=C(\C)[O-])on2)cc1OC | 35* | 0 | -0.089 | i | 0.27
C[C@]12CC[C@@H](O)C[C@@H]1CC[C@@H]1[C@@H]2CC[C@]2(C)[C@@H](O)CC[C@@H]12 | 12 | -3 | . | i | 0.41
Cc1ccc(CN2C3CCCC2CC(NC(=O)Nc2cccc(F)c2)C3)cc1 (stereo not drawn) | . | -30 | -3.2 | i | -0.23
CC(C)CCn1c(=O)c(C(=O)Nc2ccccc2S(N)(=O)=O)c(O)c2ccccc21 | 13 | -10 | . | i | 6.6*
CCOC(=O)c1nc2ccccc2c(=O)n1-c1ccc(C)cc1 | 7 | -3 | 0.41 | i | -0.27
COc1cc2c(cc1C=O)OCO2 | 35* | -4 | . | i | 0.29
Cc1[nH]c2ccccc2c1C1=CCNCC1 | 5 | 46* | . | i | 0.4
COC(=O)C(O)(c1c[nH]c2ccccc12)C(F)(F)F (stereo not drawn) | 14 | 10 | 0.32 | i | 0.69
N[C@@H](Cc1c[nH]c2ccccc12)c1nnc(SCc2ccccc2)o1 | 45* | 2 | . | i | .
C=CCn1c(O)c(/C(C)=N/N2CCCCCC2)c(=O)[nH]c1=O | . | . | 1.4 | i | 0.1
CC12CCC3C(CCC4C/C(=N/O)CCC43C)C1CCC2O (stereo not drawn) | 41* | 1 | . | i | -0.044
O=C(N/N=C/c1c(O)n(CCc2ccccc2)c(=O)[nH]c1=O)c1ccncc1 | 6 | 32* | . | i | -0.3
Cc1nn(Cc2ccc(Cl)cc2Cl)c(Cl)c1C(=O)Nc1ccc(OC(F)F)cc1 | 4 | -3 | -0.088 | i | 0.75
Cc1cc(C)c(C2=NOC(O)(C(F)(F)F)C2)c(=O)[nH]1 (stereo not drawn) | 27* | 1 | . | i | 0.74
O=C(N/N=C/c1c(O)n(Cc2ccc(F)cc2)c(=O)[nH]c1=O)c1ccccc1O | 10 | 55* | . | i | -0.56
CC(=O)OC(C)(C)/C=C/C(=O)[C@](C)(O)[C@H]1[C@H](O)C[C@@]2(C)[C@@H]3CC=C4[C@H](C[C@H](O)C(=O)C4(C)C)[C@]3(C)C(=O)C[C@]12C | 3 | -37 | 4.7* | i | 1.3
CCN(CC)CCCNC(=O)c1c(O)c2ccccc2n(Cc2ccccc2)c1=O | 77* | -29 | -1.2 | i | 0.98
O=C(C[N+]12CCC(CC1)C(C(O)(c1ccccc1)c1ccccc1)C2)c1ccc(Br)cc1 (stereo not drawn) | . | . | . | i | 0.71
